Screen size: about 69,000 compounds; about 950 (1.4%) showed an effect of 50% or more. For the sample, strong results were picked, then their nearest neighbours and some compounds at random.

The test system of this experiment is Mycobacterium tuberculosis. The experiment can be described thus: Cornell M. t heat shock assay. Further: in the data most compounds retested in dose-response had high values. In kind it is functional, organism-based. Details: dose or concentration left out as unconfirmed.
Consider `Cc1cccc(CN(Cc2ccccn2)S(=O)(=O)N(C)C)c1`, for which the “Percent Effect” value was found to be -11.53%.

On to `Fc1ccccc1CN(CCCn1ccnc1)CC1CCOC1.O=C(O)CC(O)(CC(=O)O)C(=O)O` (stereo unspecified), for which the “Percent Effect” value is given as -23.62%. In the case of `Cc1cc(C(F)(F)F)nc(CNc2cc(C)nc3cc(C)nn23)n1`, the “Percent Effect” value came out at 65.55%.

Regarding `CCCN1C[C@H]2CC[C@@H]1CN(Cc1ccc(Cn3cccn3)cc1)C2`, the “Percent Effect” value is 25.45%.

Take `O=c1[nH]c(CCN2CCCC2Cn2cncn2)nc2ccccc12` (stereo unspecified): the “Percent Effect” value turned out to be 48.51%. In the case of `COc1cc(CNCC(O)c2ccc(C)cc2)cc2c1OCO2.Cl` (stereo unspecified), the “Percent Effect” value is given as -8.52%. As to `Cc1cc(Oc2ccc(NC(=O)C3CC3)cc2)cc(C2CCNCC2)n1.Cl`, the “Percent Effect” value came to 4.147%. As for `Cc1ccc(-c2nc(CNCCn3cccn3)cs2)o1`, the “Percent Effect” value is reported as 26.99%. The same measure for `Cc1ccc(CCN2CCC(N(C)Cc3noc(C4CC4)n3)C2)cc1` (stereo unspecified): 83.22%; for `Cn1cc(CN2CCCC(O)C2)c(-c2ccccc2F)n1` (stereo unspecified): 14.46%; for `Cc1nc(N2CCOCC2)nc2c1CCN(Cc1ccsc1)CC2.O=C(O)C(F)(F)F`: 3.426%.

In the case of `Cc1cc(C)n(CC2CCCCN2CC(=O)Nc2nnc(C)s2)n1` (stereo unspecified), the “Percent Effect” value is 10.12%. Take `Cc1cc(C[C@@H]2COC[C@H]2NCc2ccc(Cl)c(Cl)c2)on1.O=C(O)CC(O)(CC(=O)O)C(=O)O`: the “Percent Effect” value came to -20.39%. Consider `CN(C)CCCNC(=O)c1ccc(N(C)S(C)(=O)=O)cc1Cl`, for which the “Percent Effect” value was found to be 4.922%.

With `O=C(O)C(F)(F)F.O=C(O)C(F)(F)F.c1cnc(N2C[C@H]3CN(CC4CCOC4)C[C@H]3C2)nc1` (stereo partly specified), the “Percent Effect” value stood at -39.47%. As for `COCCN1CCC12CCN(C(=O)c1ccc(C)nc1)C2.O=C(O)C(F)(F)F` (stereo unspecified), the “Percent Effect” value is given as 29.56%.

In the case of `COc1c(CNC2CCCOc3ccc(F)cc32)c(C(C)C)nn1C.Cl` (stereo unspecified), the “Percent Effect” value is recorded as -10.1%. Turning to `Cc1cnn(CC2CCCN2Cc2nccn2C)c1` (stereo unspecified), the “Percent Effect” value came to 15.87%. Consider `Cc1cnn(CC2CCCN2Cc2nc3ccccc3n2C)c1` (stereo unspecified), for which the “Percent Effect” value is 101.1%. Regarding `CCN1C[C@@H]2CN(C(=O)c3cccn3C)C[C@@H]2C1=O`, the “Percent Effect” value came to 97.42%. Turning to `Cc1cc(NC(=O)C(C)Nc2cccc(COCc3ccco3)c2)on1` (stereo unspecified), the “Percent Effect” value is listed as 4.042%. For the molecule `COc1nccnc1-c1cccc(-c2ccn(CC3COCCO3)n2)c1` (stereo unspecified), the “Percent Effect” value is -10.15%. `Fc1cccc(CN2CCC(c3noc(-c4ccccn4)n3)CC2)c1F`: the “Percent Effect” value was 12.47%. For the molecule `COCC(=O)Nc1nn(Cc2ccc(F)cc2)cc1Cl`, the “Percent Effect” value is -26.17%. On to `O=C(CC1CCCO1)NCCCC(=O)Nc1ccc(Cl)cc1` (stereo unspecified), for which the “Percent Effect” value is 63.53%. With `Cn1nnc2c1C(COCc1ccccn1)CN(Cc1ccoc1)C2.O=C(O)C(F)(F)F.O=C(O)C(F)(F)F` (stereo unspecified), the “Percent Effect” value was -16.51%. With `O=C(Nc1ccc(F)cc1)C1CCc2ccccc2N1` (stereo unspecified), the “Percent Effect” value is reported as 1.641%. For the molecule `CS(=O)(=O)NC[C@]12COC[C@H]1CN(CC1CCCC1)C2.O=C(O)C(F)(F)F`, the “Percent Effect” value was -15.72%. On to `Clc1ccc(C2(CNC3=NCCN3)CCCC2)cc1.I`, for which the “Percent Effect” value turned out to be 20.92%. As to `Cn1ccnc1-c1ccc(NCCC2COc3ccccc3O2)nn1` (stereo unspecified), the “Percent Effect” value is 44.06%. `Cc1cc(NC(=O)NCCc2ccccc2)n(C)n1`: the “Percent Effect” value was -19.68%. `O=C(O)C(F)(F)F.O=C(O)C(F)(F)F.c1cc(COC[C@]23COC[C@H]2CN(CC2CCC2)C3)ccn1`: the “Percent Effect” value came out at -30%. Take `FC(F)(F)c1ccc2nc([C@H]3CCN(C4CCOCC4)C3)[nH]c2c1`: the “Percent Effect” value worked out at 5.789%. As to `OC(CN(Cc1ccccc1)Cc1cscn1)c1cccs1` (stereo unspecified), the “Percent Effect” value stood at 5.463%.

Turning to `O=C(c1ccco1)N1CCc2ncnc(NCc3ccccn3)c2CC1`, the “Percent Effect” value was 44.89%. With `CC1c2ncc(Cn3cccn3)n2CCN1c1ncccn1.O=C(O)C(F)(F)F` (stereo unspecified), the “Percent Effect” value is on record as 40.47%. Consider `CCc1[nH]c2c(CNc3cncc(C(=O)N(C)C)n3)cc(C)cc2c1C`, for which the “Percent Effect” value was -0.9488%. Take `COc1ccc(-c2cnc(N)nc2C2CCCNC2)cc1.Cl` (stereo unspecified): the “Percent Effect” value is listed as 9.716%. Consider `CCN(C)C(=O)c1cnc(-c2noc3cc(N4CCCCC4)ccc23)s1`, for which the “Percent Effect” value was found to be 85.74%. Turning to `CCN1Cc2cc(F)ccc2N(C(C)=O)CCC1=O`, the “Percent Effect” value is given as 51.48%.

With `O=C(O)C(F)(F)F.O=C(O)C(F)(F)F.c1csc(CN2C[C@@H]3COC[C@]3(COCc3ccncc3)C2)c1`, the “Percent Effect” value is on record as -17.61%. With `Cc1cnn(CC2CCCN2CC(=O)Nc2cc(C(C)C)no2)c1` (stereo unspecified), the “Percent Effect” value was found to be 98.13%.

Take `CN(CCc1ccccn1)C(=O)c1cnn(-c2ccccc2F)c1N`: the “Percent Effect” value is listed as 25.3%. Take `CC(C)(C)C(=O)N1CC(=O)N(Cc2ccco2)CC(O)C1` (stereo unspecified): the “Percent Effect” value was 52.39%.

`CN(C)CCOCc1nnc2n1CCN(Cc1ccoc1)CC2.O=C(O)C(F)(F)F.O=C(O)C(F)(F)F`: the “Percent Effect” value is given as -36.04%. The same measure for `CN1CCN(S(=O)(=O)c2ncn(C)c2Cl)CC1`: -34.66%.

These data come from ChEMBL document CHEMBL3988442, “University of Dundee, Small-Polar-MMV Screening Library” (2021).
